Our source for the outcome and AC50 values is PubChem BioAssay (EPA / NIEHS).

Each structure is given as a SMILES string. “And” between values parts separate entries of the source, which are not always exact repeats. Equal values may be shown once. Some compounds were tested as several samples or in several runs, with calls that do not always agree. The source made the active and inactive calls. The calls were made as follows: active = hit-call score of the fitted dose curve at least 0.9, where 1 is the maximum; inactive = score below 0.9.

A short description of assay [1]: APR_HepG2_CellCycleArrest_24hr: Apredica 24-hour HepG2 Assay for Cell Cycle Arrest (AID 2282905).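 Also: cell cycle arrest scored as ratio of 2N to 4N nuclear DNA content.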 The following applies: imaging, actives raise or lower the signal. In outline: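 Compounds at 0.39–200 uM (0.5% DMSO) for 24 h, then fixed and Hoechst 33342 stained. Cell-cycle analysis of nuclear DNA content by high-content imaging, fitted bidirectionally versus DMSO.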

The nature of assay [2]: APR_HepG2_StressKinase_1hr: Apredica 1-hour HepG2 Assay for Stress Kinase (AID 2282906). The following applies: HepG2 stress kinase (phospho-c-Jun) imaging, actives raise or lower the signal. In a few lines: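 HepG2 cells dosed 0.39-200 uM (0.5% DMSO) for 1 h, then formaldehyde-fixed. Stress kinase read by phospho-c-Jun immunofluorescence using high-content imaging; bidirectional fit vs DMSO.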

Assay [3] in a line: APR_HepG2_MicrotubuleCSK_24hr: Apredica 24-hour HepG2 Assay for Microtubule CSK Stabilty (AID 2282909). The following applies: HepG2 microtubule cytoskeleton imaging, actives raise or lower the signal. In a few lines:
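HepG2 cells were treated 24 hr with compound at 0.39–200 uM in duplicate (0.5% DMSO final), then fixed and permeabilized. Alpha-tubulin immunofluorescence was imaged by high-content microscopy, with bidirectional fitting against DMSO and taxol as positive control.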

The nature of assay [4]: APR_HepG2_MitoticArrest_24hr: Apredica 24-hour HepG2 Assay for Mitotic Arrest (AID 2282910). The following applies: high-content imaging, actives raise or lower the signal. In a few lines: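 Compounds are dosed onto HepG2 cells across ten concentrations up to 200 uM for 24 hr. Cells are then fixed in 3.7% formaldehyde, permeabilised, and labelled for phospho-histone H3 and nuclei; images are scored by cell cycle analysis and fitted bidirectionally relative to DMSO.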

Assay [5] in a line: APR_HepG2_MitoMembPot_24hr: Apredica 24-hour HepG2 Assay for Mitochondrial Membrane Potential (AID 2282911). The following applies: imaging, actives raise or lower the signal. In a few lines:
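HepG2 cells exposed 24 h to 0.39–200 uM compounds in duplicate, 0.5% v/v DMSO final. MitoTracker Red CMXRos 250 nM loaded 30 min before formaldehyde fixation; high-content imaging at 20x, bidirectional fit versus DMSO.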

Assay [6] can be described thus: APR_HepG2_MitoMass_24hr: Apredica 24-hour HepG2 Assay for Mitochondrial Mass (AID 2282912). The following applies: high-content imaging, actives raise or lower the signal. In outline:
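HepG2 cells exposed 24 hr to 0.39–200 uM compound, 0.5% v/v DMSO, in duplicate. Stained before fixation with 250 nM MitoTracker Red CMXRos for 30 min, then imaged at 20x with Hoechst nuclei. Fitted in both directions against DMSO.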

The nature of assay [7]: APR_HepG2_p53Act_24hr: Apredica 24-hour HepG2 Assay for p53 Activation (AID 2282913).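 Also: p53 protein immunofluorescence averaged per cell in HepG2 with Hoechst nuclei.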 The following applies: high-content imaging, actives raise or lower the signal. In a few lines:
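HepG2 cells exposed 24 h to compounds at 0.39–200 uM in duplicate, 0.5% v/v DMSO final; fixed, permeabilized, stained with anti-p53 antibody and Hoechst 33342; fluorescence imaging; bidirectional curve fit versus DMSO.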

A short description of assay [8]: APR_HepG2_CellLoss_72hr: Apredica 72-hour HepG2 Assay for Cell Loss (AID 2282915). The following applies: high-content imaging. In outline:
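Cell number comes from Hoechst 33342-labelled nuclei, imaged at 20x after 3.7% formaldehyde fixation. Dosing was 0.39–200 uM, ten concentrations in duplicate, 0.5% DMSO final, for 72 h. Bidirectional fit relative to DMSO baseline.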

Assay [9] is described as follows: APR_HepG2_P-H2AX_72hr: Apredica 72-hour HepG2 Assay for H2AX Phosphorylation (AID 2282916).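 Also: phospho-histone H2A.x immunostain intensity per cell marking DNA damage.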 The following applies: imaging, actives raise or lower the signal. In a few lines:
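HepG2 cells treated 72 h at 0.39–200 uM, 0.5% DMSO final, duplicates. Formaldehyde-fixed, Triton-permeabilised, immunostained for phospho-H2A.x with Hoechst; fluorescence imaged at 20x, bidirectional fit versus DMSO.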

A short description of assay [10]: APR_HepG2_MitoMembPot_72hr: Apredica 72-hour HepG2 Assay for Mitochondrial Membrane Potential (AID 2282917). The following applies: imaging, actives raise or lower the signal. In a few lines:
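Membrane potential read by MitoTracker Red CMXRos (250 nM, 30 min, pre-fixation) fluorescence imaging of HepG2 after 72 hr exposure. Ten concentrations, 0.39–200 uM, duplicate wells, 0.5% DMSO; fitted in both directions against DMSO baseline.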

Assay [11] in a line: APR_HepG2_MitoticArrest_72hr: Apredica 72-hour HepG2 Assay for Mitotic Arrest (AID 2282918). The following applies: high-content imaging, actives raise or lower the signal. In a few lines: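 HepG2 cells treated 72 h at 0.39–200 uM, 0.5% DMSO final; formaldehyde-fixed, stained with Hoechst 33342 and phospho-histone H3 antibody, imaged by high-content fluorescence; bidirectional fit versus DMSO.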

Assay [12] in a line: APR_HepG2_MicrotubuleCSK_72hr: Apredica 72-hour HepG2 Assay for Microtubule CSK Stabilty (AID 2282919). The following applies: HepG2 microtubule cytoskeleton, high-content imaging, actives raise or lower the signal. In outline:
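Read-out is tubulin fluorescence intensity from high-content imaging of HepG2 cells, with nuclei identified by Hoechst 33342. Treatment lasts 72 h at 0.39–200 uM, and curves are fitted bidirectionally against the DMSO negative control.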

A short description of assay [13]: APR_HepG2_P-H2AX_24hr: Apredica 24-hour HepG2 Assay for H2AX Phosphorylation (AID 2282920). The following applies: high-content imaging, actives raise or lower the signal. In outline: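 HepG2 cells dosed 24 h at 0.39–200 uM (10 points, duplicate, 0.5% DMSO final). Formaldehyde-fixed and permeabilized, then immunostained for phospho-H2A.x with Hoechst. Fluorescence quantified by high-content imaging, fitted bidirectionally versus DMSO.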

Assay [14] can be described thus: APR_HepG2_StressKinase_72hr: Apredica 72-hour HepG2 Assay for Stress Kinase (AID 2282921). The following applies: HepG2 stress kinase (phospho-c-Jun) imaging, actives raise or lower the signal. In outline:
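HepG2 cells treated 72 hr with 0.39–200 uM compound, 0.5% v/v DMSO, duplicate wells. After formaldehyde fixation and Triton permeabilization, stained with anti-phospho-c-Jun (1:500) and Cy3 secondary, imaged at 20x. Fitted in both directions against DMSO.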

The nature of assay [15]: APR_HepG2_StressKinase_24hr: Apredica 24-hour HepG2 Assay for Stress Kinase (AID 2282922). The following applies: HepG2 stress kinase (phospho-c-Jun) imaging, actives raise or lower the signal. In outline:
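HepG2, 24 hr dosing, 0.39–200 uM in duplicate, 0.5% DMSO; formaldehyde fix (3.7%), 0.5% Triton X-100; anti-phospho-c-Jun + Cy3 secondary, Hoechst counterstain; ArrayScan imaging; bidirectional curve fit vs DMSO baseline.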

Assay [16] is described as follows: APR_HepG2_p53Act_72hr: Apredica 72-hour HepG2 Assay for p53 Activation (AID 2282923).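 Also: average cellular p53 protein immunofluorescence intensity in HepG2 cells.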 The following applies: high-content imaging, actives raise or lower the signal. In outline: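 HepG2 cells exposed 72 h to 0.39–200 uM in 0.5% DMSO, duplicates. Fixed, permeabilized cells immunostained for p53 (Cy5) with Hoechst; imaged at 20x, fluorescence analyzed bidirectionally against DMSO.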

The nature of assay [17]: APR_HepG2_MitoMass_72hr: Apredica 72-hour HepG2 Assay for Mitochondrial Mass (AID 2282924).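 Also: MitoTracker Red CMXRos stain intensity per cell imaged as mitochondrial mass.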 The following applies: high-content imaging, actives raise or lower the signal. In outline: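 HepG2, 72 hr cmpd, 10 conc 0.39–200 uM in dup, DMSO 0.5% v/v. MitoTracker Red CMXRos 250 nM 30 min pre-fix; formaldehyde 3.7% fix 30 min RT. HCS imaging, gain/loss fit vs DMSO.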
Assay [18] in a line: APR_HepG2_CellCycleArrest_72hr: Apredica 72-hour HepG2 Assay for Cell Cycle Arrest (AID 2282914). The following applies: high-content imaging, actives raise or lower the signal. In outline:
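HepG2 cells exposed 72 h in duplicate to 0.39–200 uM compound, 0.5% DMSO final. Formaldehyde-fixed, Hoechst 33342-stained nuclei imaged at 20x, six fields per well; DNA content per valid cell quantified by cell-cycle image analysis, bidirectional fit versus DMSO.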

As a reminder, the AC50 is the midpoint of the concentration-response curve, whichever way the signal moves. Consider `CCc1nn(C)c(C(=O)NCc2ccc(C(C)(C)C)cc2)c1Cl`, for which the molecule was classed as inactive in [1], in assay [4], in [5], in [6], in [7] and in [9]. Further, the result in assay [10], in assay [11], in assay [14], in assay [15], in assay [16] and in assay [17] was inactive. For the same molecule, the AC50 in assay [2] was 9.39 µM (active); in assay [3] it was 19.8 µM (active); in [8], 20.7 µM (active); in assay [12], 0.0488 µM (active); in assay [13], 100 µM (active).
On to `C#CCOS(=O)OC1CCCCC1Oc1ccc(C(C)(C)C)cc1` (stereo unspecified), for which the AC50 in [1] was 3.03 µM (active); in assay [3], 38.4 µM (active); in [5], 6.31 µM (active); in assay [18], 2.92 µM (active); in [8], 3.12 µM (active); in assay [10] it was 3.43 µM (active). Also, the AC50 in assay [12] is 2.25 µM (active). Besides, the molecule was classed as inactive in assay [2], in [4], in assay [6], in assay [7], in assay [9] and in assay [11]. Moreover, the molecule was classed as inactive in assay [13], in assay [14], in assay [15], in [16] and in [17].
Take `COc1nc(NC(C)C)nc(NC(C)C)n1`: the outcome in [1], in assay [2], in [3], in [4], in assay [5] and in assay [6] was inactive. For the same molecule, the molecule was called inactive in assay [7], in assay [8], in [9], in [10], in assay [11] and in assay [12]. For the same molecule, the outcome in assay [13], in assay [14], in [15], in [16] and in assay [17] was inactive.
Take `OC(c1ccc(Cl)cc1)(c1cncnc1)c1ccccc1Cl` (stereo unspecified): the outcome in assay [1], in assay [2], in assay [6], in [7], in assay [9] and in assay [10] was inactive. The call in assay [11], in assay [13], in assay [14], in [15], in [16] and in assay [17] was inactive. Further, the AC50 in assay [3] is 84.9 µM (active); in assay [4] it was 91.1 µM (active); in [5], 31.5 µM (active); in assay [8], 10.4 µM (active); in assay [12], 167 µM (active).
Turning to `C=CCC1=C(C)C(OC(=O)C2C(C=C(C)C)C2(C)C)CC1=O` (stereo unspecified), the call in assay [1], in assay [2], in [3], in assay [4], in assay [5] and in [6] was inactive. Also, the result in [7], in assay [9], in [10], in [11], in assay [12] and in assay [13] was inactive. Also, the result in [14], in assay [15], in assay [16] and in [17] was inactive. The AC50 in assay [3] was 30.6 µM (active) and 29.7 µM (active); in assay [4] it was 35.4 µM (active) and 43.3 µM (active) and 46.9 µM (active); in assay [5], 112 µM (active); in assay [6], 29 µM (active) and 48.5 µM (active) and 56.1 µM (active); in [7], 42 µM (active); in [8] it was 57.1 µM (active) [middle of 4 runs]. Also, the AC50 in [9] was 53.8 µM (active) and 47.5 µM (active); in assay [11], 43.6 µM (active) and 50 µM (active) and 46 µM (active); in [13], 38.1 µM (active); in assay [14], 60.6 µM (active) and 52.5 µM (active); in assay [15], 32.4 µM (active); in assay [16], 117 µM (active). The AC50 in assay [17] was 66.4 µM (active).
For `N#Cc1nn(-c2c(Cl)cc(C(F)(F)F)cc2Cl)c(N)c1S(=O)C(F)(F)F` (stereo unspecified), the AC50 in assay [1] was 50.9 µM (active); in assay [3], 87.2 µM (active); in assay [4], 100 µM (active); in assay [18], 19.9 µM (active); in [8], 63.1 µM (active); in assay [9], 34.9 µM (active). In addition, the results for the AC50 in assay [12], in [13] and in assay [14] were 179 µM (active), 107 µM (active) and 105 µM (active), respectively. Also, the molecule was called inactive in assay [2], in assay [5], in assay [6], in [7], in [10] and in [11]. Moreover, the result in assay [15], in assay [16] and in assay [17] was inactive.
